# Results as given in ChEMBL document CHEMBL2218924, “A broad activity screen in support of a chemogenomic map for kinase signalling research and drug discovery” (Biochem J, 2013).
# Tests used:
# [1] = biological target: Tyrosine-protein kinase Fer (Homo sapiens) (UniProt P16591); settings: at 10 µM
# [2] = biological target: Tyrosine-protein kinase Fes/Fps (Homo sapiens) (UniProt P07332); settings: at 1 µM
# [3] = biological target: Tyrosine-protein kinase Fes/Fps (Homo sapiens) (UniProt P07332); settings: at 10 µM
# [4] = biological target: Tyrosine-protein kinase Fgr (Homo sapiens) (UniProt P09769); settings: at 1 µM
# [5] = biological target: Tyrosine-protein kinase Fgr (Homo sapiens) (UniProt P09769); settings: at 10 µM
# [6] = biological target: Vascular endothelial growth factor receptor 1 (Homo sapiens) (UniProt P17948); settings: at 1 µM
# [7] = biological target: Vascular endothelial growth factor receptor 1 (Homo sapiens) (UniProt P17948); settings: at 10 µM
# [8] = biological target: Receptor-type tyrosine-protein kinase FLT3 (Homo sapiens) (UniProt P36888); settings: at 1 µM
# [9] = biological target: Receptor-type tyrosine-protein kinase FLT3 (Homo sapiens) (UniProt P36888); settings: at 10 µM
# [10] = biological target: Vascular endothelial growth factor receptor 3 (Homo sapiens) (UniProt P35916); settings: at 1 µM
# [11] = biological target: Vascular endothelial growth factor receptor 3 (Homo sapiens) (UniProt P35916); settings: at 10 µM
# [12] = biological target: Macrophage colony-stimulating factor 1 receptor (Homo sapiens) (UniProt P07333); settings: at 1 µM
# [13] = biological target: Macrophage colony-stimulating factor 1 receptor (Homo sapiens) (UniProt P07333); settings: at 10 µM
# [14] = biological target: Tyrosine-protein kinase Fyn (Homo sapiens) (UniProt P06241); settings: at 1 µM
# [15] = biological target: Tyrosine-protein kinase Fyn (Homo sapiens) (UniProt P06241); settings: at 10 µM
# [16] = biological target: T1, Mitogen-activated protein kinase kinase kinase kinase 2 (Homo sapiens) (UniProt Q12851); settings: at 1 µM
# T1 sequence (whole entry): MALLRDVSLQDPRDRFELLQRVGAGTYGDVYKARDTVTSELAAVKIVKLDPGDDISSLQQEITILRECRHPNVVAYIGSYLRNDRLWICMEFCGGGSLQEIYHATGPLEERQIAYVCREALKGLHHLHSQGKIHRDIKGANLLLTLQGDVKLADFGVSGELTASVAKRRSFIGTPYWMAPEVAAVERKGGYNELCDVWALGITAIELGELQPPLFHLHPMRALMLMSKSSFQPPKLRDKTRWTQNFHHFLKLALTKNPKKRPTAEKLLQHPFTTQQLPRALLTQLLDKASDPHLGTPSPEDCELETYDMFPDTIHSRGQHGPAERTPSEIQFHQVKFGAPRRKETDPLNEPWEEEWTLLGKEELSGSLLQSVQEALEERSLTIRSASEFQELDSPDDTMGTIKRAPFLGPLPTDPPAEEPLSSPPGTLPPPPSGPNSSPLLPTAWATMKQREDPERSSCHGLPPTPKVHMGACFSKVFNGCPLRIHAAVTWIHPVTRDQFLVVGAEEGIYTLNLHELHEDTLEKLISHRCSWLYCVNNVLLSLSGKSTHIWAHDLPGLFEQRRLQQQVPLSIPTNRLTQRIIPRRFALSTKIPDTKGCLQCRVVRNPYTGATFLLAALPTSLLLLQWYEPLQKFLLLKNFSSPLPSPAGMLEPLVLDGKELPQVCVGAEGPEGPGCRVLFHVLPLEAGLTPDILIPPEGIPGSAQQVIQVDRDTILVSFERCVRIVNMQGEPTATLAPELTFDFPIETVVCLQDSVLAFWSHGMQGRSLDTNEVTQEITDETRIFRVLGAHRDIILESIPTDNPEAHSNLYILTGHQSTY
# [17] = biological target: T1, Mitogen-activated protein kinase kinase kinase kinase 2 (Homo sapiens); settings: at 10 µM
# [18] = biological target: G protein-coupled receptor kinase 5 (Homo sapiens) (UniProt P34947); settings: at 1 µM
# [19] = biological target: G protein-coupled receptor kinase 5 (Homo sapiens) (UniProt P34947); settings: at 10 µM
# [20] = biological target: G protein-coupled receptor kinase 6 (Homo sapiens) (UniProt P43250); settings: at 1 µM
# Chain of G protein-coupled receptor kinase 6 (Homo sapiens) (P43250 whole entry, looked up): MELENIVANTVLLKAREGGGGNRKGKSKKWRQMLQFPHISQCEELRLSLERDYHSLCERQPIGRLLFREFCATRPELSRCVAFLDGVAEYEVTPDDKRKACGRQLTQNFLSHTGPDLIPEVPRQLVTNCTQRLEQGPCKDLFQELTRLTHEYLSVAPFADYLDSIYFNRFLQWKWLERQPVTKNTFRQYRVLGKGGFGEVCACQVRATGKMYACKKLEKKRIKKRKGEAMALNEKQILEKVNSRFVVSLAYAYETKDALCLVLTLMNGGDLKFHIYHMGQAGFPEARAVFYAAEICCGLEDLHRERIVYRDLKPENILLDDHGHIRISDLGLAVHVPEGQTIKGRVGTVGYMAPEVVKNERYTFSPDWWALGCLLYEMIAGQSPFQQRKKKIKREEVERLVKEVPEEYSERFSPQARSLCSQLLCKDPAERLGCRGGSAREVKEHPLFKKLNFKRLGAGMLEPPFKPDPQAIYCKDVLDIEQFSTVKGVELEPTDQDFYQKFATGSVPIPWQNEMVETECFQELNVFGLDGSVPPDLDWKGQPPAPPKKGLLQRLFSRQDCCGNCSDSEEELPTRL
# Chain of Vascular endothelial growth factor receptor 3 (Homo sapiens) (P35916 whole entry): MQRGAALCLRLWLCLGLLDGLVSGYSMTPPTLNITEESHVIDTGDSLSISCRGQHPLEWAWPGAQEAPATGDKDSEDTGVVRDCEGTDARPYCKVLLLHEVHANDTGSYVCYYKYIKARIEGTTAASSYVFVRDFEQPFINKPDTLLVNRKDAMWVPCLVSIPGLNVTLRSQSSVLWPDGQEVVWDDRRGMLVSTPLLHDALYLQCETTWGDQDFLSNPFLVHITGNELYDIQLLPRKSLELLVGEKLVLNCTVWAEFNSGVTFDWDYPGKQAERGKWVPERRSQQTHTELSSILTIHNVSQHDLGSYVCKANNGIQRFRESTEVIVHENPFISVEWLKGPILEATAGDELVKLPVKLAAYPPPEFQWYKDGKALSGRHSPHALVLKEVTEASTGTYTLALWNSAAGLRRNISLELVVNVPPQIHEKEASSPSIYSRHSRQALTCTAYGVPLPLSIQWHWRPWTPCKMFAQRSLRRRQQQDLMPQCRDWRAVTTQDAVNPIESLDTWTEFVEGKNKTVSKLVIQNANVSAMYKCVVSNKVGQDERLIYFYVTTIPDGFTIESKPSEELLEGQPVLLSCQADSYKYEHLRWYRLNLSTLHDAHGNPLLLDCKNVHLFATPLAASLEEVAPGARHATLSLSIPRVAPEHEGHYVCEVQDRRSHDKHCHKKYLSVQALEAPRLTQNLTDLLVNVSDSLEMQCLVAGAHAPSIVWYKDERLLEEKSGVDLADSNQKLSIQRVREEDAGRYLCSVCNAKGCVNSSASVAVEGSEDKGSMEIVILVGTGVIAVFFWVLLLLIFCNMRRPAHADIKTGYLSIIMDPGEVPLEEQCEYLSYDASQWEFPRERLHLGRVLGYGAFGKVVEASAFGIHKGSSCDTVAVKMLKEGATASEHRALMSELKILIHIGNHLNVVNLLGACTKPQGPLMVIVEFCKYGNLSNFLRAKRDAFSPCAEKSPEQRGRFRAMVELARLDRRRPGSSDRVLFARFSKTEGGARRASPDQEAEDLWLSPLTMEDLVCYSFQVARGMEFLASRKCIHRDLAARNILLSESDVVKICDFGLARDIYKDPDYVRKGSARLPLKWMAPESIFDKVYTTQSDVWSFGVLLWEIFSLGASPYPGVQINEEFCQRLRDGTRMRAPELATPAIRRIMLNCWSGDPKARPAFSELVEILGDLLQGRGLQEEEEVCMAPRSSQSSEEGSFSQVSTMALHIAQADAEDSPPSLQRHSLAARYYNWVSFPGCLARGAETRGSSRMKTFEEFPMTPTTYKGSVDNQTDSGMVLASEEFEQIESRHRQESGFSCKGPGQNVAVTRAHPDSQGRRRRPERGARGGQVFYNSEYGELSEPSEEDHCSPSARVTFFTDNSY
# Chain of Tyrosine-protein kinase Fer (Homo sapiens) (P16591 whole entry, looked up): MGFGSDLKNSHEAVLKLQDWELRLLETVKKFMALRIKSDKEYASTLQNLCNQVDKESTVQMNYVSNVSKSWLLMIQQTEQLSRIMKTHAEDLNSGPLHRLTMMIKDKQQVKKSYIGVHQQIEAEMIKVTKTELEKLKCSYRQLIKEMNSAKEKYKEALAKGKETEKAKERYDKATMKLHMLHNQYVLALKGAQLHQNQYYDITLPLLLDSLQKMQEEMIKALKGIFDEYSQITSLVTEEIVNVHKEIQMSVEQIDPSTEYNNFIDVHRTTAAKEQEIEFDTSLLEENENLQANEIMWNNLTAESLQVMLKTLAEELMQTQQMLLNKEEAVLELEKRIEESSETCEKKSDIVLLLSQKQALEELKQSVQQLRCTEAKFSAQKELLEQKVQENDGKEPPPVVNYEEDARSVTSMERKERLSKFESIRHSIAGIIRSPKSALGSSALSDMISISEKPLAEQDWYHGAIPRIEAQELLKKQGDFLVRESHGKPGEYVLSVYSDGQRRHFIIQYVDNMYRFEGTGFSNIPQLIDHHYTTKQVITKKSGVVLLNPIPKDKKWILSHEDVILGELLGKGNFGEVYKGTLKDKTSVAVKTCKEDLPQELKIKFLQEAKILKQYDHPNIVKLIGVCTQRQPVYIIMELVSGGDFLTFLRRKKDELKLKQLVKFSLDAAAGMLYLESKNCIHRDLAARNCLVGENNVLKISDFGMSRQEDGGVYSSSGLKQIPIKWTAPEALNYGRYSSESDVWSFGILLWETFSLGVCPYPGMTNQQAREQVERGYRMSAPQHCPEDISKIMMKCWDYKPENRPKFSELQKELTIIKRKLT
# Chain of Tyrosine-protein kinase Fgr (Homo sapiens) (P09769 2-529 limits assumed): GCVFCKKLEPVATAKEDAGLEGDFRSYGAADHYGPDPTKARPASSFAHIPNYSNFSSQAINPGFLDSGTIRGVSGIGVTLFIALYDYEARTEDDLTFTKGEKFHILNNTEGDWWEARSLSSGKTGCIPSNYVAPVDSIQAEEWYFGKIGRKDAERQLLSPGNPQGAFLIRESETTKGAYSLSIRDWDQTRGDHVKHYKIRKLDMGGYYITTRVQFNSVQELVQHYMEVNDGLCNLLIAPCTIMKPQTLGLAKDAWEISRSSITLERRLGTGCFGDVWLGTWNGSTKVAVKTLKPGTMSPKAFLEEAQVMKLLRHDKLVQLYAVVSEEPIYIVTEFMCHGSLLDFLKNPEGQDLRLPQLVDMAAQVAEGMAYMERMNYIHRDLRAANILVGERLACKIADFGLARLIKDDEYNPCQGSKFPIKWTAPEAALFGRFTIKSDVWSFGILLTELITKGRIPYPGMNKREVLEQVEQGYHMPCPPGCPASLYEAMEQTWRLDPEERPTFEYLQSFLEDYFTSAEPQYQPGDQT
# Chain of Tyrosine-protein kinase Fes/Fps (Homo sapiens) (P07332 whole entry): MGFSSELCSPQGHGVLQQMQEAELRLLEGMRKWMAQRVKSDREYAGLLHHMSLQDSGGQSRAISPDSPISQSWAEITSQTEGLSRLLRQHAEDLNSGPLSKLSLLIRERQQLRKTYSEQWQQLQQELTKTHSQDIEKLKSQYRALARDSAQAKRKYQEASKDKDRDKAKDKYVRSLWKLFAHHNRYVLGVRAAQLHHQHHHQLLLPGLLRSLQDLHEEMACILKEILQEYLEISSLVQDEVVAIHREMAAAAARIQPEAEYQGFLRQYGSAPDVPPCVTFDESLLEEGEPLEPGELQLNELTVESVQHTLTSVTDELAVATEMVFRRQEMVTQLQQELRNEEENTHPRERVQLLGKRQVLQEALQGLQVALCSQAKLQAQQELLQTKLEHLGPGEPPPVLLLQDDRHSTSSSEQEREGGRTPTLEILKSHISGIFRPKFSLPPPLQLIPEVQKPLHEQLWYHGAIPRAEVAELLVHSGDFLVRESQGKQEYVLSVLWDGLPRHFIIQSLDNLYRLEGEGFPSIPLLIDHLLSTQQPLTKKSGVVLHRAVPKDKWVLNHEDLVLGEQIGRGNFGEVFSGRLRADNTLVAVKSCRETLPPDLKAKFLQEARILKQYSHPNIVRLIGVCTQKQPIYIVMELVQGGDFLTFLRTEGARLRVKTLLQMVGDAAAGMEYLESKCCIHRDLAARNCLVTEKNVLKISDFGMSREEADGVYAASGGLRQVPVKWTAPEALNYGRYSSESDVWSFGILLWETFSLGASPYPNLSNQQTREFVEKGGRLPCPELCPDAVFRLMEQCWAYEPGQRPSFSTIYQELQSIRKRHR
# Chain of Macrophage colony-stimulating factor 1 receptor (Homo sapiens) (P07333 whole entry): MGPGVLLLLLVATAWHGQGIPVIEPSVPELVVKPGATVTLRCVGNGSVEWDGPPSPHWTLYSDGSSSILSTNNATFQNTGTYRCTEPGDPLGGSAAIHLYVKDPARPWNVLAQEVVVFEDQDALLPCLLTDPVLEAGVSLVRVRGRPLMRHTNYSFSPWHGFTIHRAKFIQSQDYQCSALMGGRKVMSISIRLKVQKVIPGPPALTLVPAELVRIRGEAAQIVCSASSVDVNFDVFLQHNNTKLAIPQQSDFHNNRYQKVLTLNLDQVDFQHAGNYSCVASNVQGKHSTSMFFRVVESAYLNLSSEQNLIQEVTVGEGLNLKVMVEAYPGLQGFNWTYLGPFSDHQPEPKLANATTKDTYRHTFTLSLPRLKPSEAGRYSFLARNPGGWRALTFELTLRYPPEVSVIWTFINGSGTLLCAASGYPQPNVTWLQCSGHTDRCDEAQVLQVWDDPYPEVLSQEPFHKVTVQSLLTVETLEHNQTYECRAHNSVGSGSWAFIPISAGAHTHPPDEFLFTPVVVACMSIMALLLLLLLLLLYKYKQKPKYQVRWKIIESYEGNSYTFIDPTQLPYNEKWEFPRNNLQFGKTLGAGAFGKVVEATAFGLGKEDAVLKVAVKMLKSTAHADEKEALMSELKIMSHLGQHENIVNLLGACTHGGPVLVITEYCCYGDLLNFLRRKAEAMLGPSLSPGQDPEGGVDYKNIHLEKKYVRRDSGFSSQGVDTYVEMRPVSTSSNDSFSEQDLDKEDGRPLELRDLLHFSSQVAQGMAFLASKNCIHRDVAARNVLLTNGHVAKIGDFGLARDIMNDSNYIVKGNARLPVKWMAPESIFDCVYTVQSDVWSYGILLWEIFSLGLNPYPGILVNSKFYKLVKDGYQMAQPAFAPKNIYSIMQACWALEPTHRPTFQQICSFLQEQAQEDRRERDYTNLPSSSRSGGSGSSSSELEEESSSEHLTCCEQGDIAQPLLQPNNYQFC
smiles,measurement,setting,value
COc1cc(OC)c(/C=C2\C(=O)Nc3ccccc32)c(OC)c1,residual activity,[1],94%
same,residual activity,[2],102%
same,residual activity,[3],92%
same,residual activity,[4],86%
same,residual activity,[5],76%
same,residual activity,[6],92%
same,residual activity,[7],94%
same,residual activity,[8],83%
same,residual activity,[9],72%
same,residual activity,[10],76%
same,residual activity,[11],74%
same,residual activity,[12],87%
same,residual activity,[13],69%
same,residual activity,[14],70%
same,residual activity,[15],68%
same,residual activity,[16],95%
same,residual activity,[17],86%
same,residual activity,[18],101%
same,residual activity,[19],99%
same,residual activity,[20],89%
Nc1nc(Nc2ccc(S(N)(=O)=O)cc2)nn1C(=S)Nc1c(F)cccc1F,residual activity,[18],77%
O=C1Cc2c([nH]c3ccc(Br)cc23)-c2ccccc2N1,residual activity,[18],95%
CN[C@@H]1C[C@H]2O[C@@](C)([C@@H]1OC)n1c3ccccc3c3c4c(c5c6ccccc6n2c5c31)C(=O)NC4,residual activity,[6],0%
same,residual activity,[7],-1%
same,residual activity,[8],-1%
same,residual activity,[9],-1%
same,residual activity,[17],0%
O=C(c1cc2cc(O)ccc2[nH]1)c1cc2cc(O)ccc2[nH]1,residual activity,[18],79%
CC(C)(C)n1nc(Cc2cccc3ccccc23)c2c(N)ncnc21,residual activity,[18],108%
CCCCc1c(-c2ccc(OC)cc2)[nH]c2nccnc12,residual activity,[18],88%
COc1cc2ncnc(Nc3cccc(Cl)c3)c2cc1OC,residual activity,[18],108%
O=c1[nH]c2ccccc2n1C1CCN(Cc2ccc(-c3nc4cc5[nH]cnc5cc4nc3-c3ccccc3)cc2)CC1,residual activity,[1],99%
same,residual activity,[2],120%
same,residual activity,[3],97%
same,residual activity,[4],107%
same,residual activity,[5],83%
same,residual activity,[6],103%
same,residual activity,[7],86%
same,residual activity,[8],95%
same,residual activity,[9],38%
same,residual activity,[10],100%
same,residual activity,[11],59%
same,residual activity,[12],55%
same,residual activity,[13],51%
same,residual activity,[14],95%
same,residual activity,[15],72%
same,residual activity,[16],101%
same,residual activity,[17],80%
same,residual activity,[18],103%
same,residual activity,[19],85%
same,residual activity,[20],100%
O=C1NC(=O)C(c2cn(CCCO)c3ncccc23)=C1c1cnccn1,residual activity,[18],100%
CC(C)[C@H](CO)Nc1nc(Nc2cccc(Cl)c2)c2ncn(C(C)C)c2n1,residual activity,[1],26%
same,residual activity,[2],79%
same,residual activity,[3],19%
same,residual activity,[4],23%
same,residual activity,[5],0%
same,residual activity,[6],88%
same,residual activity,[7],43%
same,residual activity,[8],17%
same,residual activity,[9],2%
same,residual activity,[10],42%
same,residual activity,[11],3%
same,residual activity,[12],70%
same,residual activity,[13],34%
same,residual activity,[14],4%
same,residual activity,[15],-1%
same,residual activity,[16],75%
same,residual activity,[17],23%
same,residual activity,[18],97%
same,residual activity,[19],82%
COC(=O)[C@@]1(O)C[C@H]2O[C@]1(C)n1c3ccccc3c3c4c(c5c6ccccc6n2c5c31)C(=O)NC4,residual activity,[1],0%
same,residual activity,[2],7%
same,residual activity,[3],1%
same,residual activity,[4],3%
same,residual activity,[5],-1%
same,residual activity,[6],0%
same,residual activity,[7],0%
same,residual activity,[8],0%
same,residual activity,[9],1%
same,residual activity,[10],0%
same,residual activity,[11],1%
same,residual activity,[12],2%
same,residual activity,[13],1%
same,residual activity,[14],4%
same,residual activity,[15],0%
same,residual activity,[16],0%
same,residual activity,[17],1%
same,residual activity,[18],40%
same,residual activity,[19],5%
same,residual activity,[20],36%
O=C1NC(=O)C(c2cn(CCCn3ccnc3)c3ccccc23)=C1Nc1ccccc1,residual activity,[18],78%
CCN(CC)CCCCN1c2ccccc2Oc2ccc(Cl)cc21,residual activity,[18],107%
same,residual activity,[20],102%
Cn1sc(=O)n(Cc2ccccc2)c1=O,residual activity,[18],88%
same,residual activity,[20],88%
Cc1nc2cc3nc(-c4cccs4)cnc3cc2n1C,residual activity,[18],113%
same,residual activity,[20],103%
O=c1c(-c2ccc(F)cc2)c(-c2ccncc2)[nH]n1-c1ccc(Cl)cc1,residual activity,[18],101%
same,residual activity,[20],99%
CO[C@H]1[C@@H](OC)C[C@H](C)[C@@H](OC)C2=CC(=O)C=C(NC(=O)/C(C)=C/C=C/[C@H](OC)[C@@H](OC(N)=O)/C(C)=C/[C@@H]1C)C2=O,residual activity,[18],70%
same,residual activity,[20],97%
Oc1ccc(-c2nc(-c3ccc(F)cc3)c(-c3ccncc3)[nH]2)cc1,residual activity,[18],109%
same,residual activity,[20],109%
Nc1ncnc2c1c(-c1ccc(Oc3ccccc3)cc1)cn2C1CCCC1,residual activity,[18],103%
same,residual activity,[20],92%
Ic1cccc(CSc2nnc(-c3ccncc3)o2)c1,residual activity,[18],89%
same,residual activity,[20],89%
NC(=O)Nc1sc(-c2ccc(F)cc2)cc1C(N)=O,residual activity,[18],93%
same,residual activity,[20],85%
COc1ccc(C(=O)Nc2sc3c(c2C(N)=O)CCCC3)cc1OC,residual activity,[18],91%
same,residual activity,[20],90%
COc1cc2ncnc(Nc3ccc(NC(=O)c4ccccc4)cc3)c2cc1OC,residual activity,[18],105%
same,residual activity,[20],111%
CC(C)c1nn(-c2c(Cl)cccc2Cl)c2nc(Cc3ccc(OCCO)cc3)[nH]c(=O)c12,residual activity,[18],101%
same,residual activity,[20],96%
COc1cc2ncnc(N3CCN(C(=O)Nc4ccc(Oc5ccccc5)cc4)CC3)c2cc1OC,residual activity,[18],95%
same,residual activity,[20],85%
COc1ccc(CNc2nc(N(CCO)CCO)nc3c2ncn3C(C)C)cc1,residual activity,[18],89%
same,residual activity,[20],95%
CC(C)(C)c1nc2c3ccc(F)cc3c3c(=O)[nH]ccc3c2[nH]1,residual activity,[18],72%
same,residual activity,[20],59%
C[C@@H](N)[C@H]1CC[C@H](C(=O)Nc2ccncc2)CC1,residual activity,[18],92%
same,residual activity,[20],106%
Cc1cc2ncc(-c3ccccc3)nc2cc1C,residual activity,[18],106%
same,residual activity,[20],95%
O=C(NC(NC(=S)Nc1ccc(F)c([N+](=O)[O-])c1)C(Cl)(Cl)Cl)C(c1ccccc1)c1ccccc1 (stereo not drawn),residual activity,[18],90%
same,residual activity,[20],100%
